Activity calls are given as the source filed them. Rule for the calls: active = hit-call score of the fitted dose curve at least 0.9, where 1 is the maximum; inactive = score below 0.9.
Assays:
[1] = read-out: urokinase plasminogen activator (uPA), PLAU (gene 5328); assay: BSK_KF3CT_uPA: BioMAP Diversity Plus: KF3CT Assay for urokinase plasminogen activator (uPA) Biomarker Activity (AID 2283075); details: primary human keratinocytes with fibroblasts; actives raise or lower the signal
How it was run: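 ELISA read-out of uPA 24 h after dosing human skin keratinocytes co-cultured with foreskin fibroblasts. Signal change fitted both ways relative to DMSO; sulforhodamine B on parallel cultures marks overt cytotoxicity.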

[2] = read-out: CD40, CD40 (gene 958); assay: BSK_LPS_CD40: BioMAP Diversity Plus: LPS Assay for CD40 Biomarker Activity (AID 2283076); details: primary human HUVEC with PBMC; actives raise or lower the signal
How it was run: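 HUVEC plus PBMC co-culture stimulated with LPS; CD40 quantified by ELISA 24 h after compound dosing. Fitting was bidirectional relative to DMSO. SRB staining of parallel cultures flagged overt cytotoxicity.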

[3] = read-out: E-selectin (Homo sapiens) (UniProt P16581); assay: BSK_LPS_Eselectin: BioMAP Diversity Plus: LPS Assay for Eselectin Biomarker Activity (AID 2283077); details: primary human HUVEC with PBMC; actives raise or lower the signal
How it was run: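 Human umbilical vein endothelial cells co-cultured with PBMC under LPS stimulation; cell-surface E-selectin measured by ELISA 24 h after dosing. Change in either direction versus DMSO, with SRB total-protein staining in parallel cultures for cytotoxicity.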

[4] = read-out: Interleukin-8 (IL8), CXCL8 (gene 3576); assay: BSK_LPS_IL8: BioMAP Diversity Plus: LPS Assay for Interleukin-8 (IL8) Biomarker Activity (AID 2283078); details: primary human HUVEC with PBMC; actives raise or lower the signal
How it was run: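 Human umbilical vein endothelial cells co-cultured with PBMC, LPS-stimulated, exposed to compound for 24 h. IL-8 quantified by ELISA; fitted in both directions against DMSO, with SRB total-protein staining of parallel cultures for cytotoxicity.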

[5] = BSK_LPS_SRB: Viability Assessment in the BioMAP Diversity Plus: LPS Assay (AID 2283079); details: primary human HUVEC with PBMC;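 note: total protein by sulforhodamine B absorbance as a cytotoxicity measure; measured one day after compound addition; fitted in both directions against DMSO so loss or gain of signal counts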
How it was run: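 Co-culture of human umbilical vein endothelial cells and PBMC, read 24 h after dosing. Total protein by 0.1% SRB staining after 10% TCA fixation, absorbance at 560 nm; bidirectional fit against DMSO.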

[6] = read-out: Interleukin-1 alpha (IL1a), IL1A (gene 3552); assay: BSK_LPS_IL1a: BioMAP Diversity Plus: LPS Assay for Interleukin-1 alpha (IL1a) Biomarker Activity (AID 2283080); details: primary human HUVEC with PBMC; actives raise or lower the signal
How it was run: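 Human umbilical vein endothelial cells co-cultured with PBMC and stimulated with LPS; IL-1a measured by ELISA 24 h after dosing. Bidirectional fitting against DMSO; cytotoxicity checked by SRB staining in parallel cultures.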

[7] = read-out: Monocyte Chemoattractant Protein-1 (MCP1), CCL2 (gene 6347); assay: BSK_LPS_MCP1: BioMAP Diversity Plus: LPS Assay for Monocyte Chemoattractant Protein-1 (MCP1) Biomarker Activity (AID 2283081); details: primary human HUVEC with PBMC; actives raise or lower the signal
How it was run: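 Human umbilical vein endothelial cells co-cultured with PBMC, LPS-stimulated; secreted MCP-1 measured by ELISA 24 h after compound addition. Bidirectional curve fitting against DMSO baseline; SRB total-protein staining in parallel cultures for cytotoxicity.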

[8] = BSK_LPS_PGE2: BioMAP Diversity Plus: LPS Assay for Prostaglandin E2 (PGE2) Biomarker Activity (AID 2283082); details: primary human HUVEC with PBMC; actives raise or lower the signal;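 for AC50: secreted prostaglandin E2 measured by ELISA in LPS-stimulated co-culture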
How it was run: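 PGE2 release measured by ELISA in an LPS-activated co-culture of human umbilical vein endothelial cells and peripheral blood mononuclear cells, read at 24 h post-dosing. DMSO served as baseline for bidirectional curve fitting.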

[9] = read-out: Macrophage colony-stimulating factor (MCSF), CSF1 (gene 1435); assay: BSK_LPS_MCSF: BioMAP Diversity Plus: LPS Assay for Macrophage colony-stimulating factor (MCSF) Biomarker Activity (AID 2283083); details: primary human HUVEC with PBMC; actives raise or lower the signal
How it was run: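 HUVEC–PBMC co-culture, M-CSF measured by ELISA 24 h after chemical dosing. Fitted in both directions relative to DMSO as negative control; overt cytotoxicity assessed by SRB total-protein staining in parallel cultures.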

[10] = read-out: Tissue Factor, F3 (gene 2152); assay: BSK_LPS_TissueFactor: BioMAP Diversity Plus: LPS Assay for Tissue Factor Biomarker Activity (AID 2283084); details: primary human HUVEC with PBMC; actives raise or lower the signal
How it was run: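 Human umbilical vein endothelial cells co-cultured with PBMC were dosed with compound. Cell-surface CD142 was measured by ELISA 24 h later. Activity was fitted bidirectionally against DMSO, with SRB total-protein staining in parallel cultures for cytotoxicity.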

[11] = read-out: Tumor necrosis factor (Homo sapiens) (UniProt P01375); assay: BSK_LPS_TNFa: BioMAP Diversity Plus: LPS Assay for Tumour Necrosis Factor alpha (TNFa) Biomarker Activity (AID 2283085); details: primary human HUVEC with PBMC; actives raise or lower the signal;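 for AC50: TNFa protein level quantified by ELISA in the co-culture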
How it was run: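 TNFa was quantified by ELISA in LPS-activated co-cultures of human endothelial cells and PBMC, 24 h post-dosing. Both increases and decreases versus DMSO were fitted.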

[12] = read-out: Vascular cell adhesion molecule 1 (VCAM1), VCAM1 (gene 7412); assay: BSK_LPS_VCAM1: BioMAP Diversity Plus: LPS Assay for Vascular cell adhesion molecule 1 (VCAM1) Biomarker Activity (AID 2283086); details: primary human HUVEC with PBMC; actives raise or lower the signal
How it was run: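 VCAM-1 quantified by ELISA in an LPS-activated co-culture of human endothelial cells and peripheral blood mononuclear cells, read 24 h post-treatment. Fitted in both directions versus DMSO; parallel SRB staining flags overt cytotoxicity.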

[13] = read-out: CD40, CD40 (gene 958); assay: BSK_SAg_CD40: BioMAP Diversity Plus: SAg Assay for CD40 Biomarker Activity (AID 2283088); details: primary human HUVEC with PBMC; actives raise or lower the signal
How it was run: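 HUVEC plus PBMC co-culture, superantigen-activated, with CD40 read by ELISA 24 h after dosing. Curves fitted in both directions against DMSO. Overt cytotoxicity checked by parallel SRB total-protein staining.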

[14] = read-out: CD69, CD69 (gene 969); assay: BSK_SAg_CD69: BioMAP Diversity Plus: SAg Assay for CD69 Biomarker Activity (AID 2283089); details: primary human HUVEC with PBMC; actives raise or lower the signal;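 for AC50: cell surface CD69 protein quantified by ELISA with fluorescence detection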
How it was run: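 Primary human vascular co-culture (umbilical vein endothelium with peripheral blood mononuclear cells) exposed to test chemical for 24 h. CD69 levels quantified by fluorescence ELISA; DMSO served as negative control for bidirectional fitting.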

[15] = read-out: Monocyte Chemoattractant Protein-1 (MCP1), CCL2 (gene 6347); assay: BSK_SAg_MCP1: BioMAP Diversity Plus: SAg Assay for Monocyte Chemoattractant Protein-1 (MCP1) Biomarker Activity (AID 2283090); details: primary human HUVEC with PBMC; actives raise or lower the signal
How it was run: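 Values derive from bidirectional fitting of ELISA-measured MCP1 against DMSO controls. Readings were taken 24 h after dosing human vascular endothelial cells co-cultured with peripheral blood mononuclear cells under superantigen stimulation.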

[16] = read-out: E-selectin (Homo sapiens) (UniProt P16581); assay: BSK_SAg_Eselectin: BioMAP Diversity Plus: SAg Assay for Eselectin Biomarker Activity (AID 2283091); details: primary human HUVEC with PBMC; actives raise or lower the signal
How it was run: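 Human umbilical vein endothelial cells co-cultured with peripheral blood mononuclear cells, SAg system. E-selectin is measured by ELISA 24 h after dosing and fitted bidirectionally against DMSO. Cytotoxicity is checked by SRB staining of parallel cultures.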

[17] = read-out: Monokine induced gamma interferon (MIG), CXCL9 (gene 4283); assay: BSK_SAg_MIG: BioMAP Diversity Plus: SAg Assay for Monokine induced gamma interferon (MIG) Biomarker Activity (AID 2283092); details: primary human HUVEC with PBMC; actives raise or lower the signal
How it was run: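 Endothelial cells and PBMC were co-cultured, exposed to test chemicals, and sampled 24 h later. MIG was measured by ELISA, and responses were fitted in both directions relative to DMSO.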

[18] = BSK_SAg_PBMCCytotoxicity: PBMC Cytotoxicity Assessment in the BioMAP Diversity Plus: SAg Assay (AID 2283093); details: primary human HUVEC with PBMC;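 note: PBMC viability measured as Alamar Blue reduction fluorescence at 546/580 nm; fitted both ways against DMSO so a hit may be loss or gain of signal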;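 for AC50: PBMC superantigen activated with SEB plus TSST-1 one hour after compound addition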
How it was run: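 Alamar Blue reduction (6 h, ex/em 546/580 nm) read after 90 h culture of PBMC pre-dosed 1 h then stimulated with SEB plus TSST-1, 20 ng/mL each. Gain or loss of signal fitted relative to DMSO.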

[19] = read-out: Interleukin-8 (IL8), CXCL8 (gene 3576); assay: BSK_SAg_IL8: BioMAP Diversity Plus: SAg Assay for Interleukin-8 (IL8) Biomarker Activity (AID 2283094); details: primary human HUVEC with PBMC; actives raise or lower the signal
How it was run: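 ELISA readout of IL-8 from a superantigen-activated endothelial/PBMC primary human co-culture, taken 24 h post-dosing and fitted in both directions against DMSO; parallel SRB total-protein staining flags overt cytotoxicity.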

[20] = read-out: CD38, CD38 (gene 952); assay: BSK_SAg_CD38: BioMAP Diversity Plus: SAg Assay for CD38 Biomarker Activity (AID 2283087); details: primary human HUVEC with PBMC; actives raise or lower the signal
How it was run: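 CD38 quantified by ELISA (fluorescence) in a superantigen-activated endothelial cell–PBMC co-culture at 24 h post-dose. Activity fitted in both directions relative to DMSO; parallel SRB and Alamar Blue cytotoxicity read-outs.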

Measured: AC50

Tumor necrosis factor (Homo sapiens), sequence (P01375 whole entry, looked up): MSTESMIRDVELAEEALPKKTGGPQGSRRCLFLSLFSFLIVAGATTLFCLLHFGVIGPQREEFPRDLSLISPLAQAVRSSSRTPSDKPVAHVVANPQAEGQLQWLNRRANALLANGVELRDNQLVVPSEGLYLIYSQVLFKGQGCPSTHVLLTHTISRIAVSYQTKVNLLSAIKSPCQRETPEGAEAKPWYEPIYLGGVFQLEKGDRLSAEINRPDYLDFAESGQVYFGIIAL
E-selectin (Homo sapiens), sequence (P16581 whole entry, looked up): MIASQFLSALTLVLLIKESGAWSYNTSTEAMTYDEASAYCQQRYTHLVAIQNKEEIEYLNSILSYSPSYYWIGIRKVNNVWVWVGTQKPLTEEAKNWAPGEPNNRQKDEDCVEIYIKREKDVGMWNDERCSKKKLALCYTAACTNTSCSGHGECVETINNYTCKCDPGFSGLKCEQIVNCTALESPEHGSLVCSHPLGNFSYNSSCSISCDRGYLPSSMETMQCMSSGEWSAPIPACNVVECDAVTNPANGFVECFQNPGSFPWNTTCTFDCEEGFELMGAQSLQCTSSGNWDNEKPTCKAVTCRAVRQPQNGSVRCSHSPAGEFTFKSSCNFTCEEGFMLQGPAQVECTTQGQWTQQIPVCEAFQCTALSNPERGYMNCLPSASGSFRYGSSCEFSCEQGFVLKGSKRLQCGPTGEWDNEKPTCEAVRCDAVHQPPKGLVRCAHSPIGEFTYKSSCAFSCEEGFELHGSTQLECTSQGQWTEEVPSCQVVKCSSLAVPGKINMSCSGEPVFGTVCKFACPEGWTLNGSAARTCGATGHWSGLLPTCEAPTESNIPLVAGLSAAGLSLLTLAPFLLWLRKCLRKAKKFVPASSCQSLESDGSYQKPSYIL

Cc1ccc(C)c(O)c1
active: [8] 9.83 µM | [11] 0.796 µM
not listed: [20]
inactive: all other assays above

On1ccccc1=S
inactive: [4] | [7] | [9] | [10] | [11] | [19]
active: [1] 11 µM | [2] 19.8 µM | [3] 31.2 µM | [5] 26.2 µM | [6] 19.8 µM | [8] 31.1 µM | [12] 19.8 µM | [13] 27.8 µM | [14] 12.2 µM | [15] 13 µM | [16] 8.16 µM | [17] 19.8 µM | [18] 18.2 µM

CCN(C(=O)c1cc(C)cc(OC[C@H](C)Nc2ccncc2)c1)C(C)C
active: [1] 13.5 µM
not listed: [2] | [18]
inactive: all other assays above

CC(C)CCCCCCOC(=O)c1ccc(C(=O)OCCCCCCC(C)C)c(C(=O)OCCCCCCC(C)C)c1
not listed: [18] | [20]
inactive: all other assays above

O=C(NS(=O)(=O)/C=C/c1ccccc1)c1ccc(F)cc1Cl
active: [13] 9.37 µM
not listed: [2]
inactive: all other assays above

— PubChem BioAssay (EPA / NIEHS)
